Compound activity from PubChem BioAssay.
Rce1 inhib: yeast Rce1p protease inhibitors, primary screen, biochemical, fluorescence, cell-free homogeneous | hit rate 0.27% among 290,000 | CAAX prenyl protease 2 (Saccharomyces cerevisiae (strain ATCC 204508 / S288c)), Q03530 | yeast membranes, quenched prenylated peptide cleavage fluorescence | calls only;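 active means fall in fluorescence gain of 50% or more versus controls, with final raw signal at or below 3038400; inconclusive means same 50% fall but final raw signal above 3038400; inactive means fall in fluorescence gain under 50%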;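 further: plate controls were neutral control wells for no effect and wells lacking membranes for full effect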
Target sequence (Q03530 whole entry, looked up): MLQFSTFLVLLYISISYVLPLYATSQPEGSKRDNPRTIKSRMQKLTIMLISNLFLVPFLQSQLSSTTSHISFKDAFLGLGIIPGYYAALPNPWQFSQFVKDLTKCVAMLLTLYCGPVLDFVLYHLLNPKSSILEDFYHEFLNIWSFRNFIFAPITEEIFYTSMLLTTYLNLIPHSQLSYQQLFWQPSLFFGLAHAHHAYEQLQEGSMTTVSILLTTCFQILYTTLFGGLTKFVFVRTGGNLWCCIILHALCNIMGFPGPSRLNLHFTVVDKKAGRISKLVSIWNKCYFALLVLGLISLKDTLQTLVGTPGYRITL
AI-2 QS modul: Vibrio harveyi AI-2 quorum sensing modulators, primary screen, JMH597 strain, luminescence/OD600 ratio | Vibrio harveyi JMH597 AI-2 luminescence/OD600 ratio, 9 h; stronger effect = lower value; strain lacks LuxN and CqsS sensors; 0 = neutral-control median | activity change, % at 7.5 µM | hit rate 0.4% among 300,000; in the data active means activity change below about -75%, passing the limit was not always enough; inconclusive means no clear call, values can overlap the other calls;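 further: luminescence divided by OD600 gain over 9 h not by final OD600 alone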
C2C12 statin: suppressors of statin myotoxicity in C2C12 myotubes, primary screen, cell-based, single point, plate reader; C2C12 myotubes + simvastatin, ATP luminescence, 48 h; scaled: DMSO 0, geranylgeraniol control 100; rescue of ATP level, % at 7.49 µM; hit rate 0.78% among 330,000; AID 602340, 2012;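 active means mean ATP rescue above about 67%, or every replicate alone reaching that limit, limit read from the data, passing the limit was not always enough; inconclusive means no clear call, values can overlap the other calls; inactive means mean under the limit and some replicate under it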;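 further: myotubes were challenged with 10 µM simvastatin during compound exposure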
PGC1a acetyl inh: inhibitors of PGC1a acetylation signal, primary screen, cell-based, U2OS, AlphaScreen, inhibitor mode | hit rate 0.17% among 350,000 | inhibition, % at 15.6 µM | AID 651687, 2012 | AlphaScreen anti-acetyl-lysine; with virally co-expressed GCN5 acetyltransferase;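 active means every replicate shows inhibition of at least 40%; inconclusive means mean inhibition at least 40% but some replicate below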;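 further: 0% = neutral control wells and 100% = positive control wells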
HIF act: HIF pathway transcriptional activators, primary screen, cell-based, U2OS HRE-luciferase, luminescence | U2OS HRE-luciferase reporter; normalized: DMSO 0%, desferrioxamine 100% | activation, % at 7.5 µM (by protocol) | hit rate 0.32% among 300,000;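 active means mean activation of at least 10% of the iron chelator positive control signal, with at least half of replicates also reaching 10%; inconclusive means mean and replicate majority disagree about reaching 10%; inactive means mean and most replicates under 10%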
JMH597 growth rt: Vibrio harveyi growth inhibition, confirmation, counter-screen for AI-2 quorum sensing project, JMH597 strain, OD600 absorbance; growth inhibition, % at 7.5 µM; hit rate 1% among 750; shares compounds with AI-2 QS modul; 9 h; lacks LuxN and CqsS sensors;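 active means every replicate shows growth inhibition above 50%; inconclusive means at least half, but not all, replicates pass that cutoff; inactive means fewer than half of replicates pass it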
BB721 const-QS lum: luminescence inhibition in constitutive-on V. harveyi, confirmation, counter-screen for LuxS inhibitor project, strain BB721, luminescence readout. shares compounds with AI-2 QS modul. Vibrio harveyi BB721 luminescence, 9 h. inhibition, % at 7.5 µM. hit rate 95% among 750. AID 2727, 2010;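 active means inhibition above about 80% in every replicate, not just on average, limit read from the data; inconclusive means at least half of replicates past the limit, but not all; inactive means fewer than half of replicates past the limit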
BB721 growth rt: growth inhibition of V. harveyi BB721, confirmation, cytotoxicity control for AI-2 quorum sensing inhibitors, strain BB721, absorbance OD600. growth inhibition, % at 7.5 µM. AID 2728, 2010. hit rate 3% among 750. Vibrio harveyi BB721 growth, 9 h. shares compounds with AI-2 QS modul;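 active means every replicate shows growth inhibition above 50%; inconclusive means at least half but not all replicates above 50% inhibition; inactive means under half of replicates above 50% inhibition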
JMH597 AI-2 mod: Vibrio harveyi AI-2 signaling luminescence modulation – JMH597 strain, confirmation; shares compounds with AI-2 QS modul; Vibrio harveyi JMH597 AI-2 quorum sensing luminescence, 9 h; luxN and CqsS knockout, AI-2 only; inhibition, % at 7.5 µM; hit rate 97% among 750; AID 2736, 2010;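 active means every replicate shows more than 75% inhibition of signal versus neutral control wells; inconclusive means half to three quarters of replicates exceed 75% inhibition; inactive means fewer than half of replicates exceed 75% inhibition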
Numbers without * were called inactive; i = inactive; ? = inconclusive; / = no result given. Shown are actives, neighbours in structure and some others; about 1.3% of the full set was active somewhere.

SMILES	Rce1 inhib	AI-2 QS modul	C2C12 statin	PGC1a acetyl inh	HIF act	JMH597 growth rt	BB721 const-QS lum	BB721 growth rt	JMH597 AI-2 mod
CC(=O)c1cccc(NC(=O)COC(=O)c2ccccc2C)c1	i	-89.9*	5.6	-3.4	1.1	4.3	98.4*	-8.0	99.0*
Cc1ccc(CNC(=O)CCCCn2c(=O)[nH]c3ccsc3c2=O)cc1	i	10.1	18.4	-8.0	-0.4	/	/	/	/
CSc1nsc(/C=C/Nc2ccc(F)cc2)c1C#N	i	29.0	/	/	0.0	/	/	/	/
COc1ccc2nc3sc(C(=O)N4CCN(C)CC4)cc3cc2c1	i	-85.8*	-25.0	0.3	0.6	6.4	89.2*	-2.1	93.4*
CCCSC1=N/C(=C\c2ccc3c(c2)OCO3)C(=O)S1	i	-2.2	/	0.9	-0.7	/	/	/	/
CNC[C@@H]1OCCCC[C@H](C)Oc2ccc(NS(=O)(=O)c3ccc(F)cc3)cc2C(=O)N([C@@H](C)CO)C[C@H]1C	/	/	0.8	6.7	/	/	/	/	/
CCCCNC(=O)C(C#N)c1nc2ccccc2nc1N1CCCC1 (configuration not stated)	i	20.0	/	/	0.0	/	/	/	/
Cc1cc(NC(=O)Cn2nc3c(cc2=O)CCCC3)ccc1Br	i	-97.3*	7.2	-5.8	-0.3	10.2	99.6*	-4.3	99.8*
COCC(=O)N1CC2(CN(C(=O)c3ccccn3)C2)c2c(n(C)c3cc(OC)ccc23)[C@H]1CO	/	/	/	4.6	/	/	/	/	/
CCC(=O)Nc1ccc2nc(C)n(CC(=O)Nc3ccccc3)c(=O)c2c1	i	12.0	9.6	18.9	0.0	/	/	/	/
Cc1ccc(O)c(NC(=O)CCC2CCCCC2)c1	i	-83.7*	/	-14.9	3.1	17.2	93.2*	16.8	95.3*
Cc1ccc(CNc2oc(-c3cccs3)nc2C#N)cc1	?	-94.3*	15.1	/	0.3	29.7	96.9*	?	98.3*
O=C(NCc1ccccc1)c1nc2ccccc2s1	i	?	3.9	3.6	1.3	-3.0	91.5*	-38.5	93.9*
O=C(CN1C(=O)NC2(CCOc3ccccc32)C1=O)Nc1cccc(Cl)c1 (configuration not stated)	i	-93.0*	/	/	-0.7	-5.3	96.3*	-7.7	97.7*
O=C(c1cccnc1)N1CC2(C1)[C@@H](c1ccccc1)[C@H](CO)N2Cc1cccnc1	/	/	/	-3.0	/	/	/	/	/
CCCNC(=O)N1CC2(CN(S(=O)(=O)CC)C2)c2c(n(C)c3cc(OC)ccc23)[C@H]1CO	/	/	/	9.1	/	/	/	/	/
CCOC(=O)c1cc2c(=O)[nH]ccc2nc1C(F)(F)F	i	3.1	-2.0	/	-0.1	/	/	/	/
CCCN(C)C[C@@H]1Oc2cc(C3=CCCC3)ccc2S(=O)(=O)N([C@H](C)CO)C[C@@H]1C	/	/	35.0	/	/	/	/	/	/
N/C(=N\OC(=O)Cc1ccc(-c2ccccc2)cc1)c1ccccn1	i	28.1	/	-8.9	-0.1	/	/	/	/
COC(C[C@H](O)C[C@@H](O)[C@H](C)OCc1ccccc1)OC	i	-3.0	-0.4	/	0.3	/	/	/	/
COc1ccc(CN=Cc2c(O)[nH]c3ccccc23)cc1	i	-90.2*	/	14.5	0.4	22.3	96.2*	3.2	97.4*
C[C@H](NC(=O)C[C@H]1CC[C@@H]2[C@H](COC[C@H](O)CN2C(=O)Nc2cccc(F)c2)O1)c1ccccc1	/	/	-20.0	1.1	/	/	/	/	/
Cc1ccc(S(=O)(=O)Nc2ccc(Nc3ccccc3)cc2)cc1	i	-97.3*	-0.1	-13.1	-1.1	66.5	99.5*	27.2	99.6*
Nn1c(SCc2ccc(Br)cc2)nnc1-c1cccnc1	i	-86.5*	/	16.3	0.5	20.6	95.5*	10.9	96.4*
O=C(/C=C/c1cccs1)NCc1cccs1	i	-83.2*	/	-6.8	0.8	9.2	91.8*	5.6	91.7*
SMILES	Rce1 inhib	AI-2 QS modul	C2C12 statin	PGC1a acetyl inh	HIF act	JMH597 growth rt	BB721 const-QS lum	BB721 growth rt	JMH597 AI-2 mod
O=C(Nc1ccc(Cc2ccncc2)cc1)c1ccc(Br)o1	i	-81.4*	21.3	-8.5	0.7	-12.8	88.4*	-46.7	93.8*
CCOc1ccc(NS(=O)(=O)c2ccc(SC)cc2)cc1	i	-11.7	20.3	-9.4	0.1	/	/	/	/
C=CCNC(=O)C1CCN(S(=O)(=O)c2ccc3ccccc3c2)CC1	i	-80.9*	21.5	6.3	0.2	5.3	59.3	-27.8	98.9*
CN(C)C(=O)C[C@@H]1C[C@H]2c3cc(NC(=O)c4ccc5c(c4)OCO5)ccc3O[C@H]2[C@@H](CO)O1	/	/	0.0	-13.6	/	/	/	/	/
O=C(C[C@@H]1CC[C@@H]2NC[C@H](O)COC[C@H]2O1)Nc1ccc(-c2ccccc2)cc1	/	/	-10.6	-3.0	/	/	/	/	/
C[C@@H]1CN([C@H](C)CO)C(=O)c2cc(NC(=O)Nc3ccc(C(F)(F)F)cc3)ccc2O[C@H]1CN(C)C(=O)NC1CCCCC1	/	/	-2.1	0.9	/	/	/	/	/
C[C@@H]1CN([C@@H](C)CO)C(=O)Cc2cc(NC(=O)C3CCCCC3)ccc2O[C@@H]1CN(C)Cc1ccc(C(F)(F)F)cc1	/	/	4.5	-17.4	/	/	/	/	/
COc1ccc(NC(=O)N(C)C[C@@H]2Oc3c(NS(=O)(=O)c4cccs4)cccc3C(=O)N([C@H](C)CO)C[C@@H]2C)cc1	/	/	-4.9	12.7	/	/	/	/	/
COC(=O)CCC(=O)NC(=S)Nc1sc(C)c(C)c1C(N)=O	i	38.8	/	/	0.3	/	/	/	/
c1ccc(CSc2nnc(-c3cccnc3)o2)cc1	i	-94.9*	4.6	-0.4	2.0	-11.5	98.8*	-23.7	99.3*
Cc1cccc(NC(=O)COC(=O)c2cc(C)oc2C)c1	i	-87.6*	-0.1	1.3	0.2	16.6	95.1*	17.6	97.2*
COc1ccc(/C(N)=N/OC(=O)Cc2ccc(C)cc2)cc1	i	-90.9*	/	/	0.5	-7.6	95.3*	-26.4	96.8*
COc1ccc2c3c(n(C)c2c1)[C@@H](CO)N(C(C)=O)CC31CN(C(=O)c2cnccn2)C1	/	/	/	-2.4	/	/	/	/	/
Cc1cc(=O)oc2cc(OCC3CC(c4ccccc4)=NO3)ccc12 (configuration not stated)	i	-86.4*	-59.9	-21.4	2.1	21.2	94.9*	34.8	96.4*
Cc1cccc(NC(=O)C2CC2c2ccccc2)c1C (configuration not stated)	i	15.1	23.9	6.0	-1.0	/	/	/	/
O=C(Nc1ccc(Nc2ccccc2)cc1)c1ccccc1F	i	-85.6*	-17.0	3.3	2.7	38.4	94.3*	19.7	94.4*
CCN(CC)CCCN(Cc1cc2cc3c(cc2[nH]c1=O)OCO3)C(=S)NCc1ccco1	i	7.3	/	/	-0.1	/	/	/	/
